# Whole data set: some 25,000 sequences, median “ln(normalized median fluorescence intensity)” near 7.1, cut for the highest 2% near 10. For the sample, the highest values were picked, then their nearest neighbours and some sequences at random.
# System: PfSIP2 AP2 domain 1 (GST-tagged)
# Assay: gcPBM binding intensity (ln(normalized median fluorescence intensity)); higher = stronger DNA binding
# Method in brief: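 GST-fused DNA-binding domains of P. falciparum, expressed in E. coli, were applied at about 25 μg on average for 1 h to an Agilent 4 × 180k array of primer-extended double-stranded 36-bp intergenic genomic probes and negative controls. Binding intensity is the highest Masliner-normalised natural-log median intensity across replicate spots of either probe orientation, measured with Alexa488 anti-GST antibody and a 488 nm scan.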
row,Sequence,gcPBM binding intensity (ln)
1,ATATCATCTTCTCTATCATTTTTTTTTTTTTTTTTT [CACACA_negctrl_site1220],7.69
2,ATTAAGACACATTGCACACGTGCACCCATAGAAAAA [CACACA_site408],12.2
3,GAAAGGAAAAGTTGAACACACAAAGTAAACTATAAG [CACACA_site3535],6.7
4,AAAAAAAAAAGAAACACACACATTTGTCTATAATAT [CACACA_site7063],6.8
5,TGTGCGGAAATAAGTGCACACATAGATATATGTATT [CACACA_site9227],10.8
6,ACTTTAACCTGAACGGTGCATAAAATTTTGGCATTA,10.8
7,TAAAAACATTTAAATTGTACGGAAATAAAAATTTTT [XGTACX_site8225],6.94
8,GGGTTTTTTATTAATACATGCATGGAAACGCACTAT [TGCATGCA_site1000],10.3
9,TAAAAGATAAAATATGCATGTGTAATTTTTTTTTTT [TGCATGCA_site955],6.79
10,ATTTAATTCGTACATACACACGCACATATATATATA [CACACA_site8415],8.85
11,TTTTTGTTCTATATGGTGCATGTTTATATTCGTATT,10.3
12,ATGTAGAAGTAATGCACACATATGTATTTATATATA [CACACA_site5391],7.26
13,TATATACTCAGACATACACACAAATAAAAAAACACC [CACACA_site5820],8.07
14,TGTGCACGTTCTGTGACACACATTTAAATGTGCTTA [CACACA_site176],10.7
15,ACATATAAAATATATACACACATATAAATACATTAA [CACACA_site3867],7.06
16,TATGTACAGACATATACACACCTCTATAATCTATAT [CACACA_site6482],7.09
17,TAAAAGTATTCCTTTTGTACATATAATGAAAACAAT [XGTACX_site2069],6.8
18,GATAAAATCACTGGTGCATGTAGATATATAATATTA [TGCATGCA_site589],10.5
19,CATTATGTACAAAAAGTGCAATATATATTAACACTG,8.23
20,TTTATCTAAATATGTGTGCACTCGTTAATTTTTTTT,10.5
21,ATATATAAAAAATGTGGTACATTCATTTATTATACA [XGTACX_site3495],6.96
22,ATATACATATCAATGTAATATTATATACTTTTTTAG [CACACA_negctrl_site816],6.77
23,TCTTTTCTCGGAAGGGTGCAAGGAATTAATGAAATA [GTGCAC_site9706],11.1
24,TATATATAATATAGTGCATGTAAAAAATAAACCATG [TGCATGCA_site932],9.18

row,Sequence,gcPBM binding intensity (ln)
1,ACAAAATAATTGTTTACACACCCATTTGTAATTTTA [CACACA_site3615],6.88
2,TATAAATTAAAATGTGTGCACTAAATTGAAATAGAA,10.7
3,TATGTATTTTTATGCACACATGCGTGGCTTATATAA [CACACA_site387],7.39
4,TCTAACATATCTTTAATACACACTTAAAAAAGTACT [CACACA_site652],7.03
5,TAAGAGTAGTTATATACACACATGTATATTATAGTT [CACACA_site6815],6.84
6,TAAGTATAATATTGATGTACATATAATAACTTGTAT [XGTACX_site417],7.03
7,AACAAATATATTAACACACAAACATATAAACCAATG [CACACA_site3970],7.19
8,AATATTTATGGGTGCACACAAACATACAGATATATA [CACACA_site5810],12.1
9,CAAAACAAAGTTGCCGCACACAGATACGCACCCAAG [CACACA_site3455],11.9
10,ATATATAAAAATTAGGTGCATTAAATTAAAATATAT,10.3
11,TTACACATGTATTTGGTGCATGTTGTTAACAAAATA,9.57
12,CCCCCCCACGAACACACACACATACATACCACATAT [CACACA_site7149],9.05
13,ACCTACACAAGCATTAAACACACAAAAGGGATACTT [CACACA_site8273],7.18
14,AAAGGTTCACATTATATAGTTATGTAATATATATGT [CACACA_negctrl_site542],6.84
15,TATAACTTTTTTATTACACACCTATGCAATATTATA [CACACA_site6570],7
16,TTATTTTTAATATCGGTGCAACAAAAAGGAAAAGAT [GTGCAC_site9482],9.64
17,TTCTGTATACGGTGTGCACACAATTAAAAAAAAAAA [CACACA_site1416],9.47
18,ATATATTTTTTTTTTTGTACGTATATTTATATAATT [XGTACX_site8719],7.1
19,TAATTATAATAATAACGTACATATATAAAATGGTGA [XGTACX_site8434],7.21
20,AAGACAATATATGCAGTGCATATACATACATATATA,8.3
21,TATTTGTTTGAATTTTTTTTTTTTTTTTTTTATGTG [CACACA_negctrl_site966],6.78
22,GAATATGAATATTTGCGTACTTATATAACTGTTCTA [XGTACX_site883],6.83
23,TTTTTTAAATATTAAAAATGGGATCTTATAACATAT [GTGCAC_negctrl_site666],6.91
24,ATCATATGTATGCATACACACAAAAAGTTATTTATA [CACACA_site6325],7.06

row,Sequence,gcPBM binding intensity (ln)
1,TACTATCTATACAATACACACAAAAAAAAAAAAATA [CACACA_site3981],6.95
2,TTTAATTTATATTTTGTGCACATCTTATTATATATA [GTGCAC_site9630],9.58
3,ATATACACCTGAGAGGTGCATATATATAAAATTTAC,11.2
4,TAATAATTTTATAAAGTGCATAAAAATAAAAATTTT,8.89
5,AAAATCTAATATAATGCACACATAAAAAAAAAATCA [CACACA_site8871],7.17
6,TATAAATATATGTATGCACACATTTTTTTTGGAAAA [CACACA_site1070],8.1
7,ATGGTATAAAAAAATACACACTTATATATATTCTTA [CACACA_site4427],6.86
8,AATATTTTTCAATTTCATGTGCATTCATTGAAGTTA [CACACA_negctrl_site1232],7.34
9,AATATATCCTATTCGAACAAAAATACATGCACATAT [CACACA_negctrl_site1058],9.28
10,TTGTTCTTTTTTTTTTTATTTTTTAATTTGAAAAGA [CACACA_negctrl_site209],7.03
11,AACAACAACTAATATGCACACATTTAAAAACAAAAT [CACACA_site2440],7.5
12,AATAATAAAATAAAGGCATGCACAATATGCTATAAA [TGCATGCA_site645],7.49
13,TTATTTTAATAACCTACACACATTTTGTATATTTTA [CACACA_site4000],6.81
14,TATCATGTTTTTATGGTGCATGAAATCACACATTGA,9.32
15,TTAAAAGAATATAATGCACACATTATTTTATTTTAT [CACACA_site3772],7.03
16,CCATTAAGACACATTGCACACGTGCACCCATAGAAA [CACACA_site4388],12.4
17,AGGAAAAACTTGAATGCATGCGCACATTCTAGTTTG [TGCATGCA_site776],6.99
18,GCACTAAAAAAATAAACACACAGATTTATATAATAT [CACACA_site1381],6.83
19,AAAATCTAATATAATGCACACATAAAAAAAAATCAA [CACACA_site9211],7.52
20,TCTTTTTTAAATAAAAGTACAAAAAAAAATAAAAAA [XGTACX_site2670],6.93
21,TAAATATATATATAAGTGCATTATATATATATATAA,8.97
22,ATGGAATATTTCATGATTTTTTTAATTTTTTTATTG [XGTACX_negctrl_site55],6.6
23,TGTTAAAATTATTTGGTGCACTTGTTTTACCTTATT,11.3
24,TTATCATTTGCCATTGTGCACTTATATGCTCACATT,10.2

row,Sequence,gcPBM binding intensity (ln)
1,ATATATTTTATATGTGTGCACTATATATATATATAT,10.2
2,ATAAATAATATATATACACACATATCTATACATATT [CACACA_site487],7.05
3,ACATATCGGGTGCATTAACACACATTTATTTGAATA [CACACA_site8736],11.6
4,ATATATATTAAAAATAGTACATATAATAAAAATCAT [XGTACX_site4265],7.11
5,TATAAAAATGTGCACACACACACATATTTATATTTA [CACACA_site6826],8.97
6,TACATCATCTATAAGGTGCATTTTAGTTCTATTAAA,10.8
7,ACGACATATGGATGATGTACTATCTTTATTATACAT [XGTACX_site6857],6.89
8,GATATATAAATAGATACACACATACATACATACATA [CACACA_site6260],7.18
9,TTTTGTTATTTTTTAGTGCATATAAAGGTTGTTAAG,8.64
10,TCTACAAAATTATCATGTACATATTATTATAATTAT [XGTACX_site6585],7.28
11,TCTTTATCCTTTCTCTTTTTATTAATTATAATATTC [TGCATGCA_negctrl_site584],6.99
12,AAAAAAAAAAAAAACACACAGAACAATATATAAATA [CACACA_site982],7.11
13,TAATATATTTATAGAGCATGCAACGTAATATTATTA [TGCATGCA_site863],7.12
14,ACATATAAATATTGTGTGCACACACATAATATATAT,8.29
15,TATGTAATAAATAGTACACACACACCGATATATATA [CACACA_site8389],7.46
16,TTTATATTTATGATGGGTACACAAAATTTTACCCAT [XGTACX_site1504],6.96
17,CTTCTTATTTTCTAATGTACGTACAAATCATTTATA [XGTACX_site2176],8
18,GTACATTGTAAGGATGGAAAAGCTAAACATTATAAT [XGTACX_negctrl_site339],6.99
19,CTTTTAGAATAATCAGTGCAAAAAAAAAAAAAAAAA,8.42
20,TTTTTTTTTGTTATGTTGCACTTTGCCATATTATTA [GTGCAC_site9844],7.93
21,AGATATTTATTGAGTGCATGTTATAAAGGGAAAAAA [TGCATGCA_site88],10.3
22,GGAATAGTCGGGTGCATACACACCTTAAATATAATA [CACACA_site1081],11.4

# — the supplement of paper PMC11417369
